PubChem BioAssay (NCI)
The panel holds about 79,000 compounds, 15% with a hit somewhere; the sample as a whole holds those more often. Unmarked numbers belong to inactive results. Activity calls are given as the source filed them. Rule as the data show it: active = growth inhibition above about 70%; inactive = the rest.

How the values were obtained:
[1] = NCI Yeast Anticancer Drug Screen. Data for the rad52 strain (AID 147);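 also: 0% = growth of vehicle-treated control cultures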; details: S. cerevisiae rad52 mutant growth inhibition, hits give high values
Method in brief: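 Yeast strain carrying a DNA damage repair alteration was exposed to test compounds. Growth inhibition was measured relative to vehicle-treated controls.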

[2] = NCI Yeast Anticancer Drug Screen. Data for the wt1 strain (AID 149);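 also: 0% = growth of vehicle-treated wt1 cultures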; details: S. cerevisiae wt1 strain (SPY 50644) growth inhibition, hits give high values
Method in brief: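 Yeast wt1 strain exposed to compounds; growth inhibition measured relative to vehicle-treated controls.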

[3] = NCI Yeast Anticancer Drug Screen. Data for the rad50EPP+ strain (AID 151);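 also: 0% = growth of vehicle-treated control cultures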; details: S. cerevisiae rad50 mutant strain, hits give high values
Method in brief: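 Yeast strain carrying rad50 alteration (rad50EPP+) exposed to compounds; growth inhibition measured relative to vehicle-treated controls.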

[4] = NCI Yeast Anticancer Drug Screen. Data for the rad50 strain (AID 155);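 also: 0% = growth of vehicle-only cultures of the same strain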; details: S. cerevisiae rad50 strain growth inhibition, hits give high values
Method in brief: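 Yeast carrying a defined DNA repair defect were exposed to test compounds, and growth was compared with vehicle-treated controls to give percent inhibition.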

[5] = NCI Yeast Anticancer Drug Screen. Data for the mec2-1 strain (AID 157); details: S. cerevisiae mec2-1 strain, hits give high values
Method in brief: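 mec2-1 yeast strain, carrying an alteration in DNA damage repair or cell cycle control, was exposed to compounds; growth inhibition was measured relative to vehicle-treated controls.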

[6] = NCI Yeast Anticancer Drug Screen. Data for the rad14 strain (AID 159);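 also: 0% = growth of vehicle-treated control cultures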; details: S. cerevisiae rad14 strain growth inhibition, hits give high values
Method in brief: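 Yeast cells carrying a defined DNA-repair defect were exposed to compounds, and growth inhibition was calculated relative to vehicle-treated control cultures.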

[7] = NCI Yeast Anticancer Drug Screen. Data for the sgs1 mgt1 strain (AID 161);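 also: 0% = growth of cultures given vehicle only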; details: S. cerevisiae sgs1 mgt1 strain, hits give high values
Method in brief: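 Compounds are added to genetically altered yeast, and growth is compared with cultures given vehicle alone to give percent inhibition.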

[8] = NCI Yeast Anticancer Drug Screen. Data for the CLN2oe strain (AID 163);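 also: 0% = growth of vehicle-only control cultures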; details: S. cerevisiae CLN2oe strain, hits give high values
Method in brief: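 Yeast cells carrying a defined cell-cycle control alteration were exposed to test compounds. Growth inhibition was scored against vehicle-treated control cultures.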

[9] = NCI Yeast Anticancer Drug Screen. Data for the cln2 rad14 strain (AID 165);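 also: 0% = growth equal to vehicle treated cultures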; details: S. cerevisiae cln2 rad14 strain, hits give high values
Method in brief: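 Yeast carrying cln2 and rad14 alterations (cell cycle control and DNA damage repair) were exposed to compounds. Growth inhibition was measured against vehicle-treated controls.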

[10] = NCI Yeast Anticancer Drug Screen. Data for the bub3 strain (AID 167); details: S. cerevisiae bub3 mutant strain, hits give high values
Method in brief: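 Compounds were applied to a genetically altered yeast strain carrying a cell-cycle control defect. Growth inhibition was scored against vehicle-treated controls.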

[11] = NCI Yeast Anticancer Drug Screen. Data for the wt2 strain (AID 169);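 also: 0% = growth of vehicle-treated yeast cultures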; details: S. cerevisiae wt2 strain growth inhibition, hits give high values
Method in brief: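 Yeast cells were exposed to test compounds, and growth inhibition was measured relative to vehicle-treated controls.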

[12] = NCI Yeast Anticancer Drug Screen. Data for the mlh1 strain (AID 171);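 also: 0% = growth of vehicle-treated control cultures of the same strain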; details: S. cerevisiae mlh1 strain growth inhibition, hits give high values
Method in brief: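 Yeast carrying a defined genetic alteration in DNA damage repair or cell cycle control were exposed to test compounds. Growth inhibition was measured relative to vehicle-treated controls.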

[13] = NCI Yeast Anticancer Drug Screen. Data for the sgs1 strain (AID 173);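 also: 0% = growth of vehicle-only control cultures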; details: S. cerevisiae sgs1 mutant, hits give high values
Method in brief: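 Yeast mutant strains carrying defined defects in DNA damage repair or cell cycle control were exposed to test compounds. Growth inhibition was scored against vehicle-treated controls.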

[14] = NCI Yeast Anticancer Drug Screen. Data for the mlh1 rad18 strain (AID 175); details: S. cerevisiae mlh1 rad18 strain growth inhibition, hits give high values
Method in brief: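 Growth inhibition of the yeast strain was measured after compound exposure and expressed relative to vehicle-treated controls. The strain carries defined defects in DNA damage repair.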

[15] = NCI Yeast Anticancer Drug Screen. Data for the rad18 strain (AID 177); details: S. cerevisiae rad18 mutant growth inhibition, hits give high values
Method in brief: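 Yeast carrying a defined DNA damage repair alteration were exposed to compounds. Growth inhibition was expressed relative to vehicle-treated controls.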

[16] = NCI Yeast Anticancer Drug Screen. Data for the mgt1 strain (AID 153); details: S. cerevisiae mgt1 mutant growth inhibition, hits give high values
Method in brief: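 Yeast mgt1 strain (DNA repair/cell-cycle alteration panel) exposed to compounds; growth inhibition measured relative to vehicle-treated controls.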

[17] = at 5.0 µM (retest, dose inferred, filed as 0.5)
[18] = at 50.0 µM (retest, dose inferred, filed as 5.0)

COc1ccc2c(C)cc(N/N=C/c3sccc3C)nc2c1
growth inhibition ([1]; at 1.2 µM): -31% | growth inhibition ([1]; at 3.7 µM): -45% | growth inhibition ([1]; at 11.0 µM): -35% | growth inhibition ([1]; at 33.0 µM): 29% | growth inhibition ([1]; at 100.0 µM): 18% | growth inhibition ([2]; at 1.2 µM): -30% | growth inhibition ([2]; at 3.7 µM): -32% | growth inhibition ([2]; at 11.0 µM): -15% | growth inhibition ([2]; at 33.0 µM): 63% | growth inhibition ([2]; at 100.0 µM): 66% | growth inhibition ([3]; at 1.2 µM): -11% | growth inhibition ([3]; at 3.7 µM): -10% | growth inhibition ([3]; at 11.0 µM): -4% | growth inhibition ([3]; at 33.0 µM): 24% | growth inhibition ([3]; at 100.0 µM): 21% | growth inhibition ([4]; at 1.2 µM): -15% | growth inhibition ([4]; at 3.7 µM): -25% | growth inhibition [4, 17]: 22% | growth inhibition ([4]; at 11.0 µM): 23% | growth inhibition ([4]; at 33.0 µM): 80% (active) | growth inhibition [4, 18]: 92% (active) | growth inhibition ([4]; at 50.0 µM): 68.5% | growth inhibition ([4]; at 100.0 µM): 73% (active) | growth inhibition ([5]; at 1.2 µM): -22% | growth inhibition ([5]; at 3.7 µM): -28% | growth inhibition [5, 17]: 12% | growth inhibition ([5]; at 11.0 µM): -8% | growth inhibition ([5]; at 33.0 µM): 57% | growth inhibition [5, 18]: 92% (active) | growth inhibition ([5]; at 50.0 µM): 50% | growth inhibition ([5]; at 100.0 µM): 46% | growth inhibition ([6]; at 1.2 µM): -53% | growth inhibition ([6]; at 3.7 µM): -27% | growth inhibition ([6]; at 11.0 µM): -10% | growth inhibition ([6]; at 33.0 µM): 35% | growth inhibition ([6]; at 100.0 µM): 31% | growth inhibition [7, 17]: 19% | growth inhibition [7, 18]: 8% | growth inhibition ([7]; at 50.0 µM): 80.3% (active) | growth inhibition ([8]; at 1.2 µM): -6% | growth inhibition ([8]; at 3.7 µM): -9% | growth inhibition ([8]; at 11.0 µM): 0% | growth inhibition ([8]; at 33.0 µM): 65% | growth inhibition ([8]; at 100.0 µM): 56% | growth inhibition [9, 17]: 4% | growth inhibition [9, 18]: -26% | growth inhibition ([9]; at 50.0 µM): 45.8% | growth inhibition ([10]; at 1.2 µM): -11% | growth inhibition ([10]; at 3.7 µM): 10% | growth inhibition [10, 17]: 13% | growth inhibition ([10]; at 11.0 µM): -7% | growth inhibition ([10]; at 33.0 µM): 88% (active) | growth inhibition [10, 18]: -26% | growth inhibition ([10]; at 50.0 µM): 45.1% | growth inhibition ([10]; at 100.0 µM): 82% (active) | growth inhibition ([11]; at 1.2 µM): 13% | growth inhibition ([11]; at 3.7 µM): -6% | growth inhibition ([11]; at 11.0 µM): 24% | growth inhibition ([11]; at 33.0 µM): 78% (active) | growth inhibition ([11]; at 100.0 µM): 73% (active) | growth inhibition ([12]; at 1.2 µM): -27% | growth inhibition ([12]; at 3.7 µM): -5% | growth inhibition ([12]; at 11.0 µM): -7% | growth inhibition ([12]; at 33.0 µM): 60% | growth inhibition ([12]; at 100.0 µM): 56% | growth inhibition ([13]; at 1.2 µM): -34% | growth inhibition ([13]; at 3.7 µM): -37% | growth inhibition ([13]; at 11.0 µM): 14% | growth inhibition ([13]; at 33.0 µM): 88% (active) | growth inhibition ([13]; at 100.0 µM): 78% (active) | growth inhibition [14, 17]: 27% | growth inhibition [14, 18]: 94% (active) | growth inhibition ([14]; at 50.0 µM): 76.3% (active) | growth inhibition ([15]; at 1.2 µM): 3% | growth inhibition ([15]; at 3.7 µM): -4% | growth inhibition ([15]; at 11.0 µM): 6% | growth inhibition ([15]; at 33.0 µM): 85% (active) | growth inhibition ([15]; at 100.0 µM): 70% (active)

Cc1cc(N(CCOS(C)(=O)=O)CCOS(C)(=O)=O)ccc1C=O
growth inhibition ([2]; at 1.2 µM): 27% | growth inhibition ([2]; at 3.7 µM): 28% | growth inhibition ([2]; at 11.0 µM): 32% | growth inhibition ([2]; at 33.0 µM): 37% | growth inhibition ([2]; at 100.0 µM): 31% | growth inhibition ([3]; at 1.2 µM): 15% | growth inhibition ([3]; at 3.7 µM): 45% | growth inhibition ([3]; at 11.0 µM): 34% | growth inhibition ([3]; at 33.0 µM): 30% | growth inhibition ([3]; at 100.0 µM): 15% | growth inhibition ([16]; at 1.2 µM): 14% | growth inhibition ([16]; at 3.7 µM): 26% | growth inhibition ([16]; at 11.0 µM): 34% | growth inhibition ([16]; at 33.0 µM): 41% | growth inhibition ([16]; at 100.0 µM): 44% | growth inhibition ([4]; at 1.2 µM): 4% | growth inhibition ([4]; at 3.7 µM): 16% | growth inhibition [4, 17]: 29% | growth inhibition ([4]; at 11.0 µM): 26% | growth inhibition ([4]; at 33.0 µM): 43% | growth inhibition [4, 18]: 57% | growth inhibition ([4]; at 50.0 µM): 50% | growth inhibition ([4]; at 100.0 µM): 66% | growth inhibition ([5]; at 1.2 µM): 6% | growth inhibition ([5]; at 3.7 µM): 23% | growth inhibition [5, 17]: 24% | growth inhibition ([5]; at 11.0 µM): 24% | growth inhibition ([5]; at 33.0 µM): 41% | growth inhibition [5, 18]: 57% | growth inhibition ([5]; at 50.0 µM): 54.8% | growth inhibition ([5]; at 100.0 µM): 68% | growth inhibition ([6]; at 1.2 µM): 20% | growth inhibition ([6]; at 3.7 µM): 36% | growth inhibition ([6]; at 11.0 µM): 50% | growth inhibition ([6]; at 33.0 µM): 64% | growth inhibition ([6]; at 100.0 µM): 83% (active) | growth inhibition [7, 17]: 13% | growth inhibition [7, 18]: 38% | growth inhibition ([7]; at 50.0 µM): 12.8% | growth inhibition ([8]; at 1.2 µM): 2% | growth inhibition ([8]; at 3.7 µM): 9% | growth inhibition ([8]; at 11.0 µM): 10% | growth inhibition ([8]; at 33.0 µM): 36% | growth inhibition ([8]; at 100.0 µM): 34% | growth inhibition [9, 17]: 34% | growth inhibition [9, 18]: 45% | growth inhibition ([9]; at 50.0 µM): 36.9% | growth inhibition ([10]; at 1.2 µM): 16% | growth inhibition ([10]; at 3.7 µM): 17% | growth inhibition [10, 17]: -3% | growth inhibition ([10]; at 11.0 µM): 4% | growth inhibition ([10]; at 33.0 µM): 18% | growth inhibition [10, 18]: 13% | growth inhibition ([10]; at 50.0 µM): 4.7% | growth inhibition ([10]; at 100.0 µM): 34% | growth inhibition ([11]; at 1.2 µM): -45% | growth inhibition ([11]; at 3.7 µM): -46% | growth inhibition ([11]; at 11.0 µM): -43% | growth inhibition ([11]; at 33.0 µM): 1% | growth inhibition ([11]; at 100.0 µM): 33% | growth inhibition ([12]; at 1.2 µM): 14% | growth inhibition ([12]; at 3.7 µM): 28% | growth inhibition ([12]; at 11.0 µM): 24% | growth inhibition ([12]; at 33.0 µM): 52% | growth inhibition ([12]; at 100.0 µM): 60% | growth inhibition ([13]; at 1.2 µM): 19% | growth inhibition ([13]; at 3.7 µM): 22% | growth inhibition ([13]; at 11.0 µM): 39% | growth inhibition ([13]; at 33.0 µM): 51% | growth inhibition ([13]; at 100.0 µM): 58% | growth inhibition [14, 17]: 56% | growth inhibition [14, 18]: 88% (active) | growth inhibition ([14]; at 50.0 µM): 82.5% (active) | growth inhibition ([15]; at 1.2 µM): 29% | growth inhibition ([15]; at 3.7 µM): 50% | growth inhibition ([15]; at 11.0 µM): 70% (active) | growth inhibition ([15]; at 33.0 µM): 86% (active) | growth inhibition ([15]; at 100.0 µM): 89% (active)
